Set-up in all cases: species or system human, MV4-11 + K-562 + COLO205 + SK-N-BE2 + OVCAR-8
One assay deals with ADRBK1. To be noted: read-out: apparent Kd, compound concentrations: 100 nM and 1000 nM (sheet 'Samples'), n = 1.
A further assay relates to AKT3. The following applies: read-out: apparent Kd, compound concentrations: 100 nM and 1000 nM (sheet 'Samples'), n = 1.
The next assay relates to CDC42BPA. The following applies: read-out: apparent Kd; compound concentrations: 100 nM and 1000 nM (sheet 'Samples'), CATDS: 2.9889506530370698E-2; n = 1.
The next assay relates to CDC42BPB. The following applies: read-out: apparent Kd; compound concentrations: 100 nM and 1000 nM (sheet 'Samples'), CATDS: 7.2209321727509101E-2; n = 1.
The subject of another assay is CDC42BPG. The following applies: read-out: apparent Kd; compound concentrations: 100 nM and 1000 nM (sheet 'Samples'), CATDS: 5.7260921277851103E-2; n = 1.
The next assay relates to CDKL5. To be noted: read-out: apparent Kd, compound concentrations: 100 nM and 1000 nM (sheet 'Samples'), n = 1.
The test system of a further assay is CHEK1. To be noted: read-out: apparent Kd; compound concentrations: 100 nM and 1000 nM (sheet 'Samples'), CATDS: 4.9980963828105997E-2; n = 1.
The subject of another assay is JAK2. To be noted: read-out: apparent Kd; compound concentrations: 100 nM and 1000 nM (sheet 'Samples'), CATDS: 2.4440515668024899E-2; n = 1.
A further assay concerns NUAK1. To be noted: read-out: apparent Kd; compound concentrations: 100 nM and 1000 nM (sheet 'Samples'), CATDS: 4.1044446827870798E-2; n = 1.
A further assay deals with NUAK2. The following applies: read-out: apparent Kd; compound concentrations: 100 nM and 1000 nM (sheet 'Samples'), CATDS: 3.8421609760156301E-2; n = 1.
For another assay, the system named is PKN1. To be noted: read-out: apparent Kd; compound concentrations: 100 nM and 1000 nM (sheet 'Samples'), CATDS: 3.7942588141146198E-2; n = 1.
Another assay deals with PKN2. To be noted: read-out: apparent Kd; compound concentrations: 100 nM and 1000 nM (sheet 'Samples'), CATDS: 2.7249776498222002E-2; n = 1.
A further assay concerns PKN3. The following applies: read-out: apparent Kd; compound concentrations: 100 nM and 1000 nM (sheet 'Samples'), CATDS: 1.9288035237500001E-2; n = 1.
A further assay relates to PRKAA1. The following applies: read-out: apparent Kd; compound concentrations: 100 nM and 1000 nM (sheet 'Samples'), CATDS: 2.2574550296483802E-2; n = 1.
Another assay has as its system PRKAA2. To be noted: read-out: apparent Kd; compound concentrations: 100 nM and 1000 nM (sheet 'Samples'), CATDS: 1.9838935716802002E-2; n = 1.
Another assay deals with PRKACA. The following applies: read-out: apparent Kd; compound concentrations: 100 nM and 1000 nM (sheet 'Samples'), CATDS: 9.6222688341774595E-2; n = 1.
The next assay concerns PRKACB. To be noted: read-out: apparent Kd; compound concentrations: 100 nM and 1000 nM (sheet 'Samples'), CATDS: 7.2959241198541205E-2; n = 1.
Another assay has as its system PRKAG1. To be noted: read-out: apparent Kd; compound concentrations: 100 nM and 1000 nM (sheet 'Samples'), CATDS: 2.1564965270821398E-2; n = 1.
A further assay has as its system PRKAG2. The following applies: read-out: apparent Kd, compound concentrations: 100 nM and 1000 nM (sheet 'Samples'), n = 1.
The next assay deals with PRKCA. To be noted: read-out: apparent Kd; compound concentrations: 100 nM and 1000 nM (sheet 'Samples'), CATDS: 4.1441031849898502E-2; n = 1.
The subject of a further assay is PRKCB. To be noted: read-out: apparent Kd; compound concentrations: 100 nM and 1000 nM (sheet 'Samples'), CATDS: 3.5643049371418899E-2; n = 1.
The subject of the next assay is PRKCD. The following applies: read-out: apparent Kd; compound concentrations: 100 nM and 1000 nM (sheet 'Samples'), CATDS: 5.5614379812914103E-2; n = 1.
The next assay concerns PRKCQ. To be noted: read-out: apparent Kd; compound concentrations: 100 nM and 1000 nM (sheet 'Samples'), CATDS: 6.3184001345655702E-2; n = 1.
The test system of a further assay is PRKD2. The following applies: read-out: apparent Kd; compound concentrations: 100 nM and 1000 nM (sheet 'Samples'), CATDS: 1.9916010120102301E-2; n = 1.
The subject of a further assay is PRKG1. To be noted: read-out: apparent Kd; compound concentrations: 100 nM and 1000 nM (sheet 'Samples'), CATDS: 8.1540237220624201E-2; n = 1.
The subject of another assay is PRKX. To be noted: read-out: apparent Kd; compound concentrations: 100 nM and 1000 nM (sheet 'Samples'), CATDS: 3.8731961225305901E-2; n = 1.
In a further assay the test system is ROCK1. The following applies: read-out: apparent Kd; compound concentrations: 100 nM and 1000 nM (sheet 'Samples'), CATDS: 7.2769225266658799E-2; n = 1.
The subject of the next assay is ROCK2. The following applies: read-out: apparent Kd; compound concentrations: 100 nM and 1000 nM (sheet 'Samples'), CATDS: 5.7736516058252897E-2; n = 1.
The subject of another assay is RPS6KA5. The following applies: read-out: apparent Kd; compound concentrations: 100 nM and 1000 nM (sheet 'Samples'), CATDS: 2.03243213098795E-2; n = 1.
The subject of a further assay is RPS6KB1. To be noted: read-out: apparent Kd; compound concentrations: 100 nM and 1000 nM (sheet 'Samples'), CATDS: 4.2911282581945501E-2; n = 1.
The subject of a further assay is CLK3. To be noted: read-out: apparent Kd; compound concentrations: 100 nM and 1000 nM (sheet 'Samples'), CATDS: 0.62903265036008305; n = 1.
A further assay has as its system AKT1. The following applies: read-out: apparent Kd; compound concentrations: 100 nM and 1000 nM (sheet 'Samples'), CATDS: 5.9095519599072298E-2; n = 1.
The subject of another assay is AKT2. To be noted: read-out: apparent Kd; compound concentrations: 100 nM and 1000 nM (sheet 'Samples'), CATDS: 5.77170152352365E-2; n = 1.
Another assay deals with CDK17. To be noted: read-out: apparent Kd; compound concentrations: 100 nM and 1000 nM (sheet 'Samples'), CATDS: 5.5041868266542698E-2; n = 1.
Another assay deals with CDK6. To be noted: read-out: apparent Kd; compound concentrations: 100 nM and 1000 nM (sheet 'Samples'), CATDS: 5.9987442985443201E-2; n = 1.
The next assay relates to CSNK1A1. The following applies: read-out: apparent Kd; compound concentrations: 100 nM and 1000 nM (sheet 'Samples'), CATDS: 5.2392632468863803E-2; n = 1.
The test system of another assay is MAP2K1. To be noted: read-out: apparent Kd; compound concentrations: 100 nM and 1000 nM (sheet 'Samples'), CATDS: 5.50231746712945E-2; n = 1.
Another assay relates to MAP2K2. The following applies: read-out: apparent Kd; compound concentrations: 100 nM and 1000 nM (sheet 'Samples'), CATDS: 7.31538140973165E-2; n = 1.
Another assay has as its system MET. To be noted: read-out: apparent Kd; compound concentrations: 100 nM and 1000 nM (sheet 'Samples'), CATDS: 5.0838558886591501E-2; n = 1.
The subject of the next assay is NNT. To be noted: read-out: apparent Kd; compound concentrations: 100 nM and 1000 nM (sheet 'Samples'), CATDS: 6.8732534109556695E-2; n = 1.
The subject of the next assay is NQO1. The following applies: read-out: apparent Kd; compound concentrations: 100 nM and 1000 nM (sheet 'Samples'), CATDS: 6.20542756151947E-2; n = 1.
In a further assay the test system is PIP4K2C. The following applies: read-out: apparent Kd; compound concentrations: 100 nM and 1000 nM (sheet 'Samples'), CATDS: 5.5359350052651503E-2; n = 1.
The subject of a further assay is RAB6A;RAB6B. The following applies: read-out: apparent Kd; compound concentrations: 100 nM and 1000 nM (sheet 'Samples'), CATDS: 6.9234988104968295E-2; n = 1.
For a further assay, the system named is VDAC3. The following applies: read-out: apparent Kd; compound concentrations: 100 nM and 1000 nM (sheet 'Samples'), CATDS: 6.3375606463047907E-2; n = 1.

In article PMC11062922 (Nature Chemical Biology, 2023) one finds potency estimated from few doses data, which are given here for three compounds.

Where two headings read alike, the source gives them in different places.

On to `COc1ccc(O)c(C(=O)c2ccc(C(=O)N[C@@H]3CCCNC[C@H]3NC(=O)c3ccncc3)cc2)c1F.Cl` [RO4367842-001], for which the potency estimated from few doses was 587 nM in the assay with ADRBK1 (CATDS: 2.1593661333857501E-2); 1460 nM in the assay on AKT3 (CATDS: 1.9200970976664199E-2); 129 nM with CDC42BPA; 17.2 nM with CDC42BPB; 25.7 nM with CDC42BPG; 115 nM in the assay on CDKL5 (CATDS: 3.0884187274208798E-2). Besides, the potency estimated from few doses in the assay on CHEK1 was 33.5 nM; in the assay on JAK2, 294 nM; in the assay with NUAK1, 51.7 nM; in the assay with NUAK2, 60.9 nM; in the assay on PKN1, 62.9 nM; with PKN2, 182 nM. Also, the potency estimated from few doses with PKN3 was 1400 nM; with PRKAA1, 448 nM; in the assay with PRKAA2, 1090 nM; with PRKACA it was 11.1 nM; with PRKACB it was 17 nM; with PRKAG1, 592 nM. In addition, the potency estimated from few doses in the assay with PRKAG2 (CATDS: 2.8394039575996899E-2) was 155 nM; in the assay with PRKCA, 50.5 nM; in the assay on PRKCB, 74.4 nM; with PRKCD it was 27.2 nM; in the assay on PRKCQ, 21.6 nM; in the assay on PRKD2, 1050 nM. Moreover, the potency estimated from few doses in the assay with PRKG1 was 14.2 nM; with PRKX, 59.6 nM; in the assay on ROCK1, 17 nM; in the assay on ROCK2, 25.4 nM; in the assay on RPS6KA5, 897 nM; in the assay with RPS6KB1, 46.5 nM.
As to `COc1ccc2cc(-c3nc(-c4ccccc4C(C)C)[nH]c3-c3ccncc3)ccc2c1` [SB-660566], the potency estimated from few doses in the assay on ADRBK1 (CATDS: 0.41489344635778702) is 2070 nM; in the assay on CLK3 it was 865 nM.
For `N#Cc1c(NC(=O)CN2CCOCC2)sc2c1CCCC2.O=C(O)C(=O)O` [SB-657836-AAA], the potency estimated from few doses with ADRBK1 (CATDS: 5.9509771658031299E-2) is 1680 nM; with AKT1, 1700 nM; in the assay on AKT2 it was 1790 nM; in the assay with AKT3 (CATDS: 5.2731999581220101E-2), 2170 nM; in the assay on CDK17, 1970 nM; in the assay with CDK6, 1650 nM. The potency estimated from few doses was 2140 nM in the assay on CDKL5 (CATDS: 5.3023462381207802E-2); 2200 nM in the assay on CSNK1A1; 1980 nM in the assay on MAP2K1; 1150 nM with MAP2K2; 2370 nM in the assay with MET; 1280 nM in the assay with NNT. The potency estimated from few doses was 1550 nM in the assay on NQO1; 1950 nM in the assay on PIP4K2C; 1480 nM with PRKAG2 (CATDS: 6.3549748711714801E-2); 1260 nM in the assay on RAB6A;RAB6B; 1490 nM in the assay on VDAC3.
